Data published in PubChem BioAssay.
Calls of active or inactive are those of the source.

Columns and labels:
[1] = system: Plasmodium falciparum Sir2 (PF13_0152, Sir2A); assay: pfSir2 binders on small-molecule microarrays, primary screen, biochemical, small-molecule microarray, 635 nm fluorescence (AID 1098); details: small-molecule microarray binding, fluorescence 635 nm; higher = more signal;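 note: score merges spot fluorescence intensity with its signal-to-noise ratio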
[2] = small-molecule microarray binders of probe aDKK1, primary screen, biochemical, biotinylated probe, 635/667 nm fluorescence (AID 1099); details: higher = more signal;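 note: score merges 667nm spot fluorescence with signal to noise across triplicate slides; reference of the scale not given here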
[3] = small-molecule microarray binders of probe aCHRDL2, primary screen, biochemical, biotinylated probe, 635/667 nm fluorescence (AID 1100); details: higher = more signal
[4] = splicing luciferase reporter signal modulators, primary screen, spliceosome inhibition project, cell-based, HEK293, splice +/- reporter (AID 1101); details: luminescence, 24 h, higher = more signal, called active from +8 up or from −8 down;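 note: HEK293 cells carrying a splicing-competent luciferase reporter gene; test concentration not given here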
[5] = molecular target: Fibroblast growth factor 10 (Homo sapiens) (UniProt O15520); assay: FGF10 binders on small-molecule microarrays, primary screen, biochemical, small-molecule microarray, 635 nm fluorescence (AID 1102); details: FGF10 binding, fluorescence 635 nm, higher = more signal
Chain of Fibroblast growth factor 10 (Homo sapiens) (O15520 whole entry, looked up): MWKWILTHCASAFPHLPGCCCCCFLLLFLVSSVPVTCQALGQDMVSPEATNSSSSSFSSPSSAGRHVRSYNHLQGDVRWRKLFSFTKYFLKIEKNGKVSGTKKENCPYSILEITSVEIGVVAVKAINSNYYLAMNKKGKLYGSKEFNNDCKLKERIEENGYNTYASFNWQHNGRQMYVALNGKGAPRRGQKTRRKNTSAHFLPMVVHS

[6] = system: glycogen synthase kinase-3 (GSK3A per assay name; protocol says GSK3B); assay: GSK3 binders on small-molecule microarrays, primary screen, biochemical, small-molecule microarray, 635 nm fluorescence, GSK3A (AID 1103); details: small-molecule microarray binding, fluorescence 635 nm; higher = more signal; note: the record names both GSK3A and GSK3B
[7] = molecular target: Epidermal growth factor receptor (Homo sapiens) (UniProt P00533); assay: EGFR binders on small-molecule microarrays, primary screen, biochemical, small-molecule microarray, 635 nm fluorescence (AID 1104); details: EGFR binding, higher = more signal;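 note: score merges 667 nm emission intensity with spot signal to noise over triplicate slides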
Chain of Epidermal growth factor receptor (Homo sapiens) (P00533 whole entry, looked up): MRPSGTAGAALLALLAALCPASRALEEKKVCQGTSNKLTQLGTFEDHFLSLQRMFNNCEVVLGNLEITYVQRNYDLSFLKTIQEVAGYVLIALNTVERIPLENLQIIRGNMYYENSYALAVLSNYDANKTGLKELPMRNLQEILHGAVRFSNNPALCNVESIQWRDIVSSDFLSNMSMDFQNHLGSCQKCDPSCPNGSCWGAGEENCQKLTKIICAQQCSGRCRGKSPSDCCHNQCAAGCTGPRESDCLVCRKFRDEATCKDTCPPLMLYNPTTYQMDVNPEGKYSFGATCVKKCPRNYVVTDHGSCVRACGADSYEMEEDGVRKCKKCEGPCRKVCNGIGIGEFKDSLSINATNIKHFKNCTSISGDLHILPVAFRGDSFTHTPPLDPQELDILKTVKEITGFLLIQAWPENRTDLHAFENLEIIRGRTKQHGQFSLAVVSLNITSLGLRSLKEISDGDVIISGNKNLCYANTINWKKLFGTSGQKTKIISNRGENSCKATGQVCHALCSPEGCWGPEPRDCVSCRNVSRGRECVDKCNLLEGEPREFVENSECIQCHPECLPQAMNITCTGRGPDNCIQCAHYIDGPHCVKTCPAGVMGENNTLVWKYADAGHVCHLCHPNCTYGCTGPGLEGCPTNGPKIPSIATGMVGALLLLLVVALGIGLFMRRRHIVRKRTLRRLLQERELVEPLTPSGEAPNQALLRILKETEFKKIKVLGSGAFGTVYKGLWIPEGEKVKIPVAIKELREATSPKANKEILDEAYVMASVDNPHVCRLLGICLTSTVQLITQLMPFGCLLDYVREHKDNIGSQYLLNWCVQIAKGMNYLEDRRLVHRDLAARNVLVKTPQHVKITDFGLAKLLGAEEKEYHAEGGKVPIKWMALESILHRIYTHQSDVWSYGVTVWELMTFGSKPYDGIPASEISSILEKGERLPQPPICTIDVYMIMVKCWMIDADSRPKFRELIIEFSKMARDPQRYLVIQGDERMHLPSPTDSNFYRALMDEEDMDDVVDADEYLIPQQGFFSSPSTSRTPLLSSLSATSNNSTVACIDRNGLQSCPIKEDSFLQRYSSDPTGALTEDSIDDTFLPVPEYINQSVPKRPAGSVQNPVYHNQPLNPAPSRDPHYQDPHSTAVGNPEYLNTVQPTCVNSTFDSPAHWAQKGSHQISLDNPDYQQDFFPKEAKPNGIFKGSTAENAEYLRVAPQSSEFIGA

[8] = molecular target: Follistatin-related protein 3 (Homo sapiens) (UniProt O95633); assay: FSTL3 binders on small-molecule microarrays, primary screen, biochemical, small-molecule microarray, 635 nm fluorescence (AID 1105); details: FSTL3 binding, higher = more signal;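 note: score merges emission near 667 nm and signal to noise per printed spot across three slides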
Chain of Follistatin-related protein 3 (Homo sapiens) (O95633 whole entry, looked up): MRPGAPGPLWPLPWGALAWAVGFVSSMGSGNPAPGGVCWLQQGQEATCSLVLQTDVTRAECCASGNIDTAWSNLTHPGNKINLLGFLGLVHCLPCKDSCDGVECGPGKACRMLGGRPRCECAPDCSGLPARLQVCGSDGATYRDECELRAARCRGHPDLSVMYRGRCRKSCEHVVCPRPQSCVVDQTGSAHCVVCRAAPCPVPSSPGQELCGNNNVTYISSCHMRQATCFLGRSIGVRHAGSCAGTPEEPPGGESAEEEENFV

[9] = molecular target: Dickkopf-related protein 1 (Homo sapiens) (UniProt O94907); assay: DKK1 binders on small-molecule microarrays, primary screen, biochemical, small-molecule microarray, 635 nm fluorescence scan (AID 1106); details: DKK1 binding, higher = more signal;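 note: score merges emission near 667 nm with signal to noise over three replicate slides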
Chain of Dickkopf-related protein 1 (Homo sapiens) (O94907 whole entry, looked up): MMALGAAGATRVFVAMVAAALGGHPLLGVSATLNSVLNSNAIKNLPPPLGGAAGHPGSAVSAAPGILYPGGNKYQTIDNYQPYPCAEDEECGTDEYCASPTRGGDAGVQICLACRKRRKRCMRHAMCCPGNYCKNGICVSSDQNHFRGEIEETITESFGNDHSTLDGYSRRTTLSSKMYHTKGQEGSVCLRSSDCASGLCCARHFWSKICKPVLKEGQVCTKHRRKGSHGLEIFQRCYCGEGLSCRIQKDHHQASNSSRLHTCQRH

[10] = system: Inhibin beta A chain (activin A); assay: INHBA (activin A) binders on microarrays, primary screen, biochemical, small-molecule microarray, 635 nm fluorescence scan (AID 1107); details: small-molecule microarray binding, higher = more signal;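 note: mouse activin A protein probed at 4.33 µg/mL on printed slides; score merges bound-protein fluorescence near 667 nm with spot signal-to-noise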

Structure (SMILES) | composite z-score [1] | composite z-score [2] | composite z-score [3] | z-score [4] | composite z-score [5] | composite z-score [6] | composite z-score [7] | composite z-score [8] | composite z-score [9] | composite z-score [10]
NCCCCCCNC(=O)[C@@H]1C[C@@H]2C(=O)NCC(=O)N2[C@@H]1c1ccc(O)cc1 | 1.45 | -0.0828 | -0.0743 | -0.481 (inactive) | 1.05 | 1.3 | 0.574 | 1.3 | 1.6 | 0.802
O=C1C[C@@](C(=O)NCCN2CCOCC2)(c2ccc([N+](=O)[O-])cc2)[C@@H](c2ccc(CO)cc2I)N1CC12CC3CC(CC(C3)C1)C2 | 1.29 | -0.174 | 0.283 | -3.38 (inactive) | 1.33 | 1.3 | 0.545 | 1.03 | 0.324 | -0.0038
C=C[C@H](CO)NS(=O)(=O)c1ccc(Br)cc1 | 0.54 | 0.867 | -0.54 | -0.0902 (inactive) | 0.335 | 0.526 | 0.393 | 0.695 | 0.751 | 0.84
C=CCOC(=O)[C@H]1[C@@H]2C(=O)O[C@@H](c3ccccc3)[C@@H](c3ccccc3)N2[C@@H](c2ccc(OCCOC(=O)[C@H]3C[C@H]4C(=O)N[C@@H](CCCCN(C)C)C(=O)N4[C@H]3c3ccc(O)cc3)cc2)[C@]12C(=O)Nc1ccc(I)cc12 | 1.72 | 0.193 | 0.289 | 0.426 (inactive) | 1.31 | 1.32 | 0.741 | 1.41 | 0.849 | 1.29
COc1ccc(CCNC(=O)[C@@]2(Sc3ccc(C)cc3)CC(=O)N(C(C)C)[C@@H]2c2ccc(CO)cc2I)cc1 | 0.699 | 0.187 | 0.778 | -0.658 (inactive) | -0.316 | -1.02 | -0.719 | -0.645 | -0.267 | 1.08
CCCC#C[Si](O[C@H](CC)c1cn(Cc2cccc(Cl)c2)nn1)(C(C)C)C(C)C | 0.377 | -0.23 | -0.45 | -1.01 (inactive) | 1.11 | 1.05 | 0.484 | 0.566 | 0.52 | -0.121
COC(=O)[C@@]1(Cc2ccc(F)cc2)[C@H]2c3cc(C(=O)N4CCCC4)n(Cc4ccc(S(C)(=O)=O)cc4)c3C[C@H]2CN1C(=O)c1ccccc1 | 1.2 | 1.14 | 0.949 | -0.501 (inactive) | 0.598 | 0.108 | 0.771 | 0.473 | 0.328 | 1.38
CN1C(=O)C2C=CC(C(O)c3ccco3)N(Nc3ccccc3)C2C1=O (stereo not given) | 0.307 | 0.44 | 0.338 | 0.883 (inactive) | 0.953 | 0.386 | 0.466 | 0.523 | 0.519 | 1.16
O=C1C2C=CC(C(O)Cc3ccccc3)N(n3cnnc3)C2C(=O)N1Cc1ccccc1 (stereo not given) | 0.386 | 0.73 | 0.868 | -0.195 (inactive) | 0.33 | 0.0704 | -0.216 | -0.294 | -0.387 | 0.825
CO[C@H]1O[C@H](CO)[C@@H](OC(=O)Nc2ccc(C(F)(F)F)cc2)[C@H](OC(=O)Nc2ccc3c(c2)OCO3)[C@@H]1OC(=O)Nc1ccc2c(c1)OCO2 | 1.06 | 0.346 | 0.284 | -1.29 (inactive) | 1.41 | 1.2 | 0.587 | 0.527 | 0.711 | 0.543
CN(C)CCCCCCNC(=O)[C@@H]1C[C@@H]2C(=O)N[C@@H](Cc3ccccc3)C(=O)N2[C@@H]1c1ccc(O)cc1 | 1.51 | 0.026 | -0.127 | -0.926 (inactive) | 1.06 | 1.35 | 1.37 | 1.44 | 1.38 | 1.41
O=C(N1CCCCC1)[C@]1(Cc2ccccc2)N=C(c2ccc(OCCCO)cc2)O[C@@H]1c1ccccc1 | 1.05 | 0.887 | 1.08 | -0.555 (inactive) | 0.956 | 0.669 | -0.394 | 0.512 | -0.474 | 0.99
CCOC(=O)C[C@H]1[C@H](OC(=O)c2ccc(C(=O)c3ccccc3)cc2)[C@@H](NC(=O)c2ccc3ccccc3c2)c2cc(OCCCO)ccc2N1C(=O)Cc1ccc(OC)cc1 | 1.14 | 0.282 | 0.503 | -0.175 (inactive) | 0.545 | 0.158 | -0.16 | 0.303 | -0.213 | 0.856
O=C1C[C@@](C(=O)NCC(F)(F)F)(c2ccc([N+](=O)[O-])cc2)[C@@H](c2ccc(CO)cc2I)N1C1CCCCC1 | 0.47 | 0.0918 | 0.574 | 0.0169 (inactive) | 1.09 | 1.18 | 0.515 | 0.995 | 0.155 | 0.539
CC(C)N1C(=O)C[C@@](C(=O)NCC(F)(F)F)(c2ccc([N+](=O)[O-])cc2)[C@H]1c1ccc(CO)cc1 | 1.42 | -0.186 | 0.52 | -0.259 (inactive) | -0.244 | 0.0211 | -0.399 | -0.241 | -0.272 | 0.5
CO[C@H]1O[C@H](CO)[C@@H](OC(=O)Nc2ccccc2)[C@H](OC(=O)Nc2ccccc2)[C@@H]1OC(=O)Nc1ccccc1 | 1.48 | -0.136 | -0.103 | -1.29 (inactive) | 1.44 | 1.3 | 1.12 | 1.11 | 0.439 | 0.0784
CCS[C@H]1[C@@H](C(=O)O)[C@H](c2ccc(C)cc2)N(S(=O)(=O)c2ccc(C)cc2)[C@@H]1CC | 0.673 | 0.686 | 0.907 | 0.269 (inactive) | 1.14 | 0.793 | 0.0771 | 1.1 | -0.0423 | 0.626
COc1ccc([Si](C)(C)[C@@H]2[C@@H](CCO)O[C@]3(C(=O)N(Cc4ccc(N(C=O)c5ccccc5)cc4)c4ccccc43)[C@H]2C)cc1 | 0.724 | 0.116 | 0.605 | -1.38 (inactive) | 0.224 | -0.157 | -0.049 | 0.218 | -0.013 | 1.1
C=CCOC(=O)[C@@H]1[C@H]2C(=O)O[C@H](c3ccccc3)[C@H](c3ccccc3)N2[C@H](c2ccc(OCCOC(=O)[C@H]3C[C@H]4C(=O)N5CCC[C@H]5C(=O)N4[C@H]3c3ccc(O)cc3)cc2)[C@@]12C(=O)Nc1ccc(I)cc12 | 1.62 | 0.158 | 0.0375 | -1.27 (inactive) | 1.17 | 1.34 | 0.785 | 1.14 | 0.986 | 0.379
CCOC(=O)[C@H]1C/C=C/C[C@H](C(=O)OCC)C(=O)O[C@H]2[C@@H](OC)O[C@H](CO)[C@@H](OC(=O)c3c(OC)cccc3OC)[C@@H]2OC1=O | 0.615 | -0.0451 | 0.152 | 0.837 (inactive) | 0.803 | 0.62 | -0.13 | 1.16 | 0.764 | 0.837
O=C1NC(=O)C2C1C=CC(C(O)c1cccs1)N2Nc1ccc(Cl)cc1Cl (stereo not given) | 1 | 0.82 | 1.03 | 0.569 (inactive) | 0.438 | -1.21 | -0.893 | -0.375 | -0.456 | 1.03
CC(=O)NCCCC[C@@H]1NC(=O)[C@H]2C[C@@H](C(=O)NCCCCCCNC(=O)CS)[C@@H](c3ccc(O)cc3)N2C1=O | 0.629 | -0.0749 | 0.986 | -0.401 (inactive) | 0.0258 | 0.0703 | -0.728 | -0.961 | -0.788 | -1.11
C=CCOC(=O)[C@H]1[C@@H]2C(=O)O[C@@H](c3ccccc3)[C@@H](c3ccccc3)N2[C@@H](c2ccc(OCCOC(=O)[C@@H]3C[C@@H]4C(=O)N[C@@H](CCCCNC(C)=O)C(=O)N4[C@@H]3c3ccc(O)cc3)cc2)[C@]12C(=O)Nc1ccccc12 | 1.65 | -0.208 | -0.187 | -0.0104 (inactive) | 0.768 | 1.3 | 0.673 | 1.28 | 0.783 | 0.152
COC(=O)C(CC#Cc1ccc2c(c1)[C@]1(C(=O)N2)[C@H](c2ccc(OCCO)cc2)N2[C@H](c3ccccc3)[C@H](c3ccccc3)OC(=O)[C@H]2[C@@H]1C(=O)N1CCc2cc(OC)c(OC)cc2C1)C(=O)OC | 1.47 | 0.508 | 0.381 | -0.369 (inactive) | 1.4 | 1.32 | 0.485 | 1.41 | 0.506 | 1.18
C=C(COC)C(=O)CC[C@@H](OC(C)=O)c1ccc(CO)o1 | 1.38 | 0.0244 | -0.45 | 0.264 (inactive) | 1.24 | 0.139 | -0.42 | 1.52 | 1.48 | 1.38
CCC(CC)C(O)C1C=CC2C(=O)NC(=O)C2N1Nc1ccc(Cl)cc1Cl (stereo not given) | 1.28 | 0.921 | 1 | 1.6 (inactive) | 0.626 | 0.451 | -0.304 | 0.934 | -0.267 | 0.764
COC(=O)c1c(CC[C@@H](CO)NC(=O)NCCn2cc(C3(O)CCCC3)nn2)oc(C(C)=O)c1C(=O)OC | 0.546 | -0.147 | -0.26 | -0.152 (inactive) | -0.0339 | -0.0275 | 0.218 | -0.234 | 0.0587 | 0.129
CC(C)=CCN[C@H](CO)c1ccccc1 | 0.38 | -0.274 | -0.235 | -0.795 (inactive) | 0.795 | -0.366 | 0.149 | 0.576 | 0.749 | 1.01
